The source of these data is PubChem BioAssay (NCATS).

Assay [1] in a line: qHTS profiling of the MIPE4 collection as inhibitors of Plasmodium falciparum (3D7) proliferation (AID 743344).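 Also: scaled between DMSO vehicle wells and 0.29 µM artemisinin as full inhibition.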 To be noted: P. falciparum 3D7 in erythrocytes, SYBR Green DNA fluorescence, 72 h; at 28.5 µM unless noted. In a few lines: (§1)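 Erythrocytes infected with P. falciparum (0.3% parasitemia, 2.5% hematocrit) incubated with compounds 72 h at 37 C, 5% CO2. Lysis with saponin/Triton buffer containing SYBR Green I, overnight at room temperature in the dark; DNA fluorescence (485/535 nm) normalised to 0.29 uM artemisinin and DMSO.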
A general note: qHTS replaces the single test concentration by a dilution series.

Assay [2] is described as follows: qHTS profiling of the MIPE4 collection as inhibitors of Plasmodium falciparum (DD2) proliferation (AID 743345). To be noted: P. falciparum Dd2 in erythrocytes, SYBR Green DNA, 72 h; at 28.5 µM unless noted. In a few lines: as §1
Assay [3] in a line: qHTS profiling of the MIPE4 collection as inhibitors of Plasmodium falciparum (DD2) proliferation (Rep 2) (AID 743346). To be noted: P. falciparum Dd2 in erythrocytes, SYBR Green DNA, 72 h; at 28.5 µM unless noted. A digest of the protocol:
as §1

Assay [4] is described as follows: qHTS profiling of the MIPE4 collection as inhibitors of Plasmodium falciparum (HB3) proliferation (AID 743347).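 Also: plate controls were DMSO vehicle wells for no effect and artemisinin wells for full effect.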 To be noted: P. falciparum HB3 in erythrocytes, SYBR Green DNA, 72 h; at 28.5 µM unless noted. A digest of the protocol:
as §1

Assay [5] can be described thus: High-throughput drug toxicity screening in the BPDCN cell line Gen2.2 (AID 1224824).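 Also: cells exposed to compounds for 48 h before reading.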 To be noted: Gen2.2 BPDCN cells; at 45.8 µM (top of the series) unless noted. In a few lines:
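Gen2.2 cells (500/well) in phenol red-free RPMI with 10% FBS were exposed to compounds for 48 h at 37 °C, 5% CO2. Viability was read by CellTiter-Glo luminescence and normalized to DMSO (100%) and 9.2 uM bortezomib (0%).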

The nature of assay [6]: High-throughput drug toxicity screening in the BPDCN cell line Cal-1 (AID 1224825). To be noted: Cal-1 BPDCN cell viability, qHTS; at 45.8 µM (top of the series) unless noted. A digest of the protocol:
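Exponentially growing Cal-1 cells, 500 per well in phenol red-free RPMI with 10% FBS, were exposed to compounds for 48 h at 37 °C, 5% CO2. Viability was read by CellTiter-Glo luminescence and normalised to DMSO (100%) and 9.2 uM bortezomib (0%).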

Assay [7] in a line: qHTS Screen of the MIPE 4.0 Collection Against Ewings Sarcoma (RDES) (AID 1259252; active = well fitted curve in the direction sought with a large enough effect; an effect the other way counts as inactive or inconclusive; also: nearly all actives have a fitted effect of over 35% in size; also: potency is read from the fitted curve at half-maximal effect). A digest of the protocol:
(§2)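 Here, cells in 5% FBS RPMI were exposed for two days (48 h) to compound dilutions added four hours after plating. ATP-based CellTiter-Glo luminescence measured viability, normalized to vehicle and no-cell blanks.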

The nature of assay [8]: qHTS Screen of the MIPE 4.0 Collection Against Ewings Sarcoma (TC71) (AID 1259253; active = well fitted curve in the direction sought with a large enough effect; an effect the other way counts as inactive or inconclusive; also: nearly all actives have a fitted effect of over 40% in size; also: potency is read from the fitted curve at half-maximal effect). In a few lines:
as §2

Assay [9] can be described thus: qHTS Screen of the MIPE 4.0 Collection Against Ewings Sarcoma (TC32) (AID 1259256; active = well fitted curve in the direction sought with a large enough effect; an effect the other way counts as inactive or inconclusive; also: nearly all actives have a fitted effect of over 45% in size; also: potency is read from the fitted curve at half-maximal effect). A digest of the protocol:
as §2

A short description of assay [10]: qHTS Screen of the MIPE 4.0 Collection Against Ewings Sarcoma (EW8) (AID 1259255; active = well fitted curve in the direction sought with a large enough effect; an effect the other way counts as inactive or inconclusive; also: nearly all actives have a fitted effect of over 35% in size; also: potency is read from the fitted curve at half-maximal effect;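 as to viability: 100% = DMSO-treated cells and 0% = medium-only wells without cells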). A digest of the protocol:
as §2

A short description of assay [11]: qHTS assay for measurement of the activity of small molecule inhibitors on Zika virus induced Caspase-3 activity in human astrocytoma cells (AID 1224859; active = well fitted curve in the direction sought with a large enough effect; an effect the other way counts as inactive or inconclusive;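 also: plate controls were ZIKV-infected untreated cells for no effect and uninfected cells for full effect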). In a few lines:
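Caspase activation in ZIKV-infected SNB-19 cells (2 FFU/cell, 6 h) measured by Caspase-Glo 3/7 luminescence after 30 min RT; compound pre-incubated 1 h; normalised to uninfected and infected controls.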

The nature of assay [12]: qHTS profiling for inhibitors of Plasmodium falciparum (HB3) proliferation (AID 743324; active = well fitted curve in the direction sought with a large enough effect; an effect the other way counts as inactive or inconclusive;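 also: 100% = DMSO vehicle wells and 0% = artemisinin-treated control wells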). To be noted: Plasmodium falciparum HB3 blood-stage proliferation; at 28.7 µM (top of the series). A digest of the protocol: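 P. falciparum HB3 grown in erythrocytes (0.3% parasitemia, 2.5% hematocrit final) with compound for 72 h at 37 C, 5% CO2. Parasite DNA detected by SYBR Green after saponin/triton lysis overnight; normalized to 0.29 uM artemisinin and DMSO.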

Assay [13] can be described thus: Identifying Small Molecule Inhibitors of Pancreatic Cancer Stem Cells (SN12C, Spheroid) (AID 1259360; active = well fitted curve in the direction sought with a large enough effect; an effect the other way counts as inactive or inconclusive;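 also: 100% = DMSO-treated cells and 0% = wells without cells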). To be noted: Potency: SN12C spheroid viability. In a few lines: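 Pre-formed 14-day tumor spheroids or adherent cells dosed and incubated 48 h, 37C, 5% CO2. Viability assessed by CellTiter-Glo.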
A short description of assay [14]: qHTS profiling for inhibitors of Plasmodium falciparum (3D7) proliferation (AID 743322).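 Also: infected erythrocytes exposed to compound for 72 h before lysis; 100% = DMSO vehicle wells and 0% = 0.29 µM artemisinin.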 To be noted: P. falciparum 3D7 proliferation; at 28.7 µM (top of the series). In a few lines:
as §1

Assay [15] can be described thus: qHTS profiling for inhibitors of Plasmodium falciparum (DD2) proliferation (AID 743323). To be noted: lower = more inhibition; at 28.7 µM (top of the series). A digest of the protocol: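 1536-well qHTS; infected RBCs 0.3% parasitemia/2.5% Hct final; cpd 72 h 37 C 5% CO2; lysis buffer + SYBR Green I, o/n RT dark; FI 485/535; norm. to 0.29 uM artemisinin and DMSO, plate-stack corrected.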

Each structure is given as a SMILES string. Inconclusive results are not listed. Active and inactive are the calls of the source. Unless noted, no rule for the calls is given here.

In [1], `O=C(O)c1cc(O)c2c(c1)C(=O)c1cccc(O)c1C2=O` came in with a parasite growth, % of DMSO control of 62.1% [at 57.5 µM]. Besides, in [2], the parasite growth remaining, % of DMSO control (lower = more inhibition) came out at 73.9% [at 57.5 µM]. The parasite growth, % of control (lower = inhibition) in assay [3] came to 43.2% [at 57.5 µM]. In assay [4], the growth, % of control came out at 44.1% [at 57.5 µM]. The cell viability, % of control (lower = more cytotoxic) in assay [5] is 168% [at 92.2 µM]. Besides, the viability (% of control) in [6] was 124% [at 92.2 µM]. Also, the Potency result in assay [7], in assay [8] and in assay [9] was “inactive” each time.
For the compound `O=c1cc(-c2ccc(O)cc2)oc2cc(O)cc(O)c12`, the parasite growth, % of DMSO control in [1] was determined as 7.22%. Besides, the parasite growth remaining, % of DMSO control (lower = more inhibition) in [2] was 42.9%. In assay [3], the parasite growth, % of control (lower = inhibition) is 6.57%. The growth, % of control in [4] came to 3.14%. In addition, the cell viability, % of control (lower = more cytotoxic) in assay [5] turned out to be 8.72%. Also, in assay [6], the viability (% of control) was found to be 4.48%. The Potency was 18.7 µM (active) in [7], 20.9 µM (active) in assay [8] and 23.5 µM (active) in assay [10].
Compound `C[C@H](NC(=O)C(=O)Nc1ccccc1C(C)(C)C)C(=O)N[C@@H](CC(=O)O)C(=O)COc1c(F)c(F)cc(F)c1F` returned a parasite growth, % of DMSO control in assay [1] of 73.8%. In addition, the parasite growth remaining, % of DMSO control (lower = more inhibition) in [2] was 107%. Further, in [5], the cell viability, % of control (lower = more cytotoxic) is 200%. The viability (% of control) in [6] was determined as 8.98%. Also, the Potency entry in [7], in assay [8], in [10] and in [9] was “inactive” throughout.
For the compound `CCn1c(C(=O)N(C2CC2)C2CC2)cc2c3c(ncn3C)c(Nc3cc(C)n(C)n3)nc21`, in [1], the parasite growth, % of DMSO control turned out to be 9.81%. Moreover, in [2], the parasite growth remaining, % of DMSO control (lower = more inhibition) was 12.4%. In assay [3], this compound came in with a parasite growth, % of control (lower = inhibition) of 23.5%. Also, the growth, % of control in assay [4] came out at 11.5%. Moreover, the cell viability, % of control (lower = more cytotoxic) in assay [5] came out at 144%. In addition, in assay [6], the viability (% of control) turned out to be 90.8%. Besides, in [11], the Potency result was “inactive”.
Regarding `CS(=O)c1ccc(-c2nc(-c3ccc(F)cc3)c(-c3ccncc3)[nH]2)cc1` (stereo not drawn), the remaining proliferation (% of control), lower = more inhibition in [12] is 20.3%. The compound further gave a parasite growth, % of DMSO control in assay [1] of 19.5% [at 57.5 µM]. Also, in assay [2], the parasite growth remaining, % of DMSO control (lower = more inhibition) turned out to be 26.4% [at 57.5 µM]. The growth, % of control in assay [4] worked out at 7.77% [at 57.5 µM]. In addition, the cell viability, % of control (lower = more cytotoxic) in [5] was found to be 41.2% [at 92.2 µM]. Moreover, the viability (% of control) in [6] stood at 14.2% [at 92.2 µM]. The Potency result in [11] and in assay [13] was “inactive” in each case.
For `COc1ccc2c(Oc3ccc(NC(=O)c4c(C)n(CC(C)(C)O)n(-c5ccccc5)c4=O)nc3)ccnc2c1`, the parasite growth, % of DMSO control in [1] amounted to 9.27%. The parasite growth remaining, % of DMSO control (lower = more inhibition) in assay [2] is 18.1%. This compound also came in with a growth, % of control in assay [4] of 8.88%. In addition, the cell viability, % of control (lower = more cytotoxic) in [5] is 29.7%. Moreover, the viability (% of control) in assay [6] is 17.2%. Besides, the Potency entry in [11] was “inactive”. Besides, the Potency in assay [9] was 18.7 µM (active).
`COCCOC(=O)C1=C(C)NC2=C(C(=O)CC(c3ccccc3OC)C2)C1c1cccc(O)c1` (stereo not drawn) yielded a parasite growth, % of DMSO control in assay [1] of 11.6%. Moreover, the parasite growth remaining, % of DMSO control (lower = more inhibition) in [2] is 9.83%. Further, in [3], the parasite growth, % of control (lower = inhibition) turned out to be 51.8%. The compound also came in with a growth, % of control in assay [4] of 17.6%. Further, in assay [5], the cell viability, % of control (lower = more cytotoxic) was 4.78%. Further, the viability (% of control) in [6] came out at 5.74%. Further, the Potency result in assay [11] is “inactive”.
For the compound `NC(CO)(CO)CCc1ccc(Sc2cccc(OCc3ccccc3)c2)cc1Cl`, in assay [14], the remaining parasite growth % (stronger effect = lower value) is -0.423%. In assay [15], this compound registered an activity, percent of control of 1.55%. Also, the remaining proliferation (% of control), lower = more inhibition in assay [12] is -1.39%. This compound showed a parasite growth, % of DMSO control in [1] of 4.87%. Moreover, the parasite growth remaining, % of DMSO control (lower = more inhibition) in [2] turned out to be 8.96%. In assay [3], this compound showed a parasite growth, % of control (lower = inhibition) of 15.3%. The growth, % of control in assay [4] came to 6.89%. In assay [5], the cell viability, % of control (lower = more cytotoxic) came out at 7.64%. Besides, the viability (% of control) in assay [6] turned out to be 5.26%. For the same compound, the Potency entry in assay [11] was “inactive”.
Turning to `COc1cccc2c1CCCC2CCCN1CCN(C2CCCCC2)CC1` (stereo not drawn), the remaining parasite growth % (stronger effect = lower value) in assay [14] is -0.577%. In [15], this compound had an activity, percent of control of 3.08%. The remaining proliferation (% of control), lower = more inhibition in assay [12] came out at 1.97%. Besides, in assay [1], the parasite growth, % of DMSO control was 6.86%. For the same compound, in assay [2], the parasite growth remaining, % of DMSO control (lower = more inhibition) stood at 54.8%. This compound had a parasite growth, % of control (lower = inhibition) in assay [3] of 16.3%. The compound further came in with a growth, % of control in assay [4] of 5.02%. The cell viability, % of control (lower = more cytotoxic) in [5] was found to be 165%. Besides, the viability (% of control) in assay [6] amounted to 11.1%. The Potency entry in assay [11] was “inactive”.
`O=c1c(-c2ccc(O)cc2)coc2cc(O[C@@H]3O[C@H](CO)[C@H](O)[C@H](O)[C@H]3O)ccc12` had a parasite growth, % of DMSO control in assay [1] of 91.8%. Besides, the parasite growth remaining, % of DMSO control (lower = more inhibition) in assay [2] turned out to be 97.7%. Besides, the growth, % of control in assay [4] is 104%. The cell viability, % of control (lower = more cytotoxic) in assay [5] came to 101%. The viability (% of control) in [6] came out at 99.8%. Further, the Potency entry in assay [8], in assay [10] and in [9] was “inactive” in each case.
